Assay outcomes (PubChem)
TbREL1 inh = TbREL1 RNA ligase inhibitors, primary screen, biochemical, FRET fluorescence. RNA-editing ligase 1, mitochondrial (Trypanosoma brucei brucei), P86926. TbREL1 RNA ligation. inhibition, % at 9.66 µM. 89,000 compounds, 0.49% hits. AID 1117264, 2014;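 active = inhibition above the mean inhibition across all screened compounds plus 3 SD, cut at about 11% in these data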
Target sequence (P86926 whole entry, looked up): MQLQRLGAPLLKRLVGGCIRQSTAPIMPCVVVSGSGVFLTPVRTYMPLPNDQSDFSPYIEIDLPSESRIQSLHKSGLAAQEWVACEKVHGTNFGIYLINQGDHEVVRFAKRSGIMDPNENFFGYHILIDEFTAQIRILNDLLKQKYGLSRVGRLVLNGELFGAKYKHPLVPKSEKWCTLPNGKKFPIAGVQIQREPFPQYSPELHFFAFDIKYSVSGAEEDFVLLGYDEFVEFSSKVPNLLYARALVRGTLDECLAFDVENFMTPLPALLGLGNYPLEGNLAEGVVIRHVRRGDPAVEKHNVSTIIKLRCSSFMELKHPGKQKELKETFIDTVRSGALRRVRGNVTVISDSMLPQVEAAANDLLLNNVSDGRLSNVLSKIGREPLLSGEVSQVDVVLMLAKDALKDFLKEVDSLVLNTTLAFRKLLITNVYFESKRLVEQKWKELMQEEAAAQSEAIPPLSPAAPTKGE
TbREL1 conf = TbREL1 RNA ligase inhibitors, confirmation, biochemical, FRET fluorescence, triplicate | 390 compounds, 37% hits | shares compounds with TbREL1 inh | TbREL1 RNA ligation | inhibition, % at 9.66 µM;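 active = mean inhibition across replicates above a set limit taken from the earlier primary screen, cut at about 11% in these data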
Numbers stand for hits; n = inactive. This excerpt belongs to a sample that is enriched for hits.

SMILES	TbREL1 inh	others
CC(O)c1nc2ccccc2n1C/C=C/c1ccccc1 (stereo not given)	n
CCOc1ccccc1OCCN1CCC(Cc2ccccc2)CC1	n
ON=C(c1ccccc1)c1ccc2c3c(cccc13)CC2	12	TbREL1 conf=n
C=CCN=C1NC(c2ccccc2C(F)(F)F)C(C(=O)OC)=C(C)N1Cc1cccc(C(F)(F)F)c1 (stereo not given)	15.1	TbREL1 conf=18.1
COc1ccc2c3c([nH]c2c1)C1=NCC[C@]12c1ccccc1N=CN2CC3	n
COc1ccc(NC(=O)C(c2ccncc2)n2c(=O)c(-c3ccccc3)nc3ccccc32)cc1 (stereo not given)	n
O=C(c1ccccc1-c1nc(-c2ccccc2)no1)N1CCOCC1	n
COc1cccc(C(=O)Nc2ccc(F)c(F)c2F)c1	n
COCCN=c1scc(-c2ccco2)n1/N=C/c1ccc(O)c(O)c1O	n
COCCOC(=O)C1=C(C)N(Cc2ccccc2)C(=O)NC1c1cccc(OC)c1OC (stereo not given)	n
Cc1ccc(NC(=O)Cn2nnc(-c3ccncc3)n2)cc1C	n
CCC(C)NC(=O)CC(C)C (stereo not given)	12.2	TbREL1 conf=n
CCN(C(=O)[C@H]1CC(=O)O[C@@H]1c1ccccc1)c1ccccc1	n
Cc1ccc(NC(=O)OC2CC3CC2[C@H]2CCCCN2[C@H]3C)cc1 (stereo not given in full)	n
C[C@H](NC(N)=O)C(=O)OCC(=O)Nc1ccc(OC(F)F)cc1	11.6	TbREL1 conf=n
Cc1ccc(S(=O)(=O)N2CCN=C2SCc2ccc(Cl)c(Cl)c2)cc1	n
CC1(c2nnnn2Cc2ccccc2)CSCC(=O)N1Cc1cccs1 (stereo not given)	n
COC(=O)c1cccc(Cn2ccc3ccc(-c4ccc5ccn(Cc6cccc(C(=O)OC)c6)c5c4)cc32)c1	n
O=Cc1ccc(-c2cccc(C(=O)O)c2)o1	n
CCC(=O)NC1=C(NC(C)c2ccccc2)C(=O)c2ccccc2C1=O (stereo not given)	n
O=C(C1CCN(CCCc2ccccc2)CC1)N1CCCCC1	12	TbREL1 conf=n
CC(C)(C)c1ccc(-c2nnc(SCC(=O)Nc3ccc(S(=O)(=O)Nc4nccs4)cc3)n2Cc2ccco2)cc1	n
CCCCn1cnc2c(oc3ccccc32)c1=O	n
COC(=O)[C@]12C[C@H](CC(=O)NCc3cccs3)C(=O)N(Cc3ccc4c(c3)OCO4)C1=C[C@H](C(C)C)O[C@@H]2C1CC1	n
COc1cc(N=c2ssnc2Cl)c(OC)cc1Cl	n
SMILES	TbREL1 inh	others
CCOc1ccc(C(=O)N2CCn3c2nc2ccccc23)cc1	n
O=c1cc2oc3cc(O)c(O)cc3c(-c3ccccc3[N+](=O)[O-])c-2cc1O	21	TbREL1 conf=26
Oc1ccc(Cc2ccccc2)c2cccnc12	n
CC(C)(C)NC(=O)Cn1c(=O)oc2ccc(Cl)cc21	59.3	TbREL1 conf=n
O=[N+]([O-])c1ccc(N2CCCC2)cc1NC1CC1	n
COc1ccc(/C=N/Nc2nc(-c3ccc(Cl)cc3)cc(C(F)(F)F)n2)cc1OC	n
CC(C)C[C@H](NC(=O)c1nc[nH]c1C(=O)N[C@@H](CC(C)C)C(=O)OCc1ccccc1)C(=O)OCc1ccccc1	n
C[C@H]1[C@@H](OC(=O)Nc2ccccc2F)CC[C@@]23CCCN2C(=O)CCC[C@@H]13	n
COc1cc(-c2oc3cc(O)cc(O)c3c(=O)c2O[C@@H]2O[C@H](COC3O[C@@H](C)[C@H](O)[C@@H](O)[C@H]3O)[C@@H](O)[C@H](O)[C@H]2O)ccc1O (stereo not given in full)	n
O=C1N2CCc3ccccc3C2CS(=O)(=O)N1CCc1ccccc1 (stereo not given)	n
COc1cccc(C(=O)N[C@H](C(=O)N2CCC[C@H]2C(=O)NCc2ccccc2)C2CCCCC2)c1	n
Cn1c(SCC(=O)Nc2ccc(S(=O)(=O)Nc3nccs3)cc2)nc2sc3c(c2c1=O)CCCC3	n
COC(=O)c1cccc(-c2ccc(/C=N/N3C(=O)C4C5C=CC(C6CC56)C4C3=O)o2)c1 (stereo not given)	n
COC(=O)[C@]12C[C@H](CC(=O)NCc3ccc(C)o3)C(=O)N(Cc3ccc(Cl)cc3Cl)C1=C[C@H](C(C)C)O[C@@H]2C1CC1	n
C[C@H]1[C@@H](OC(=O)Nc2ccccc2C(F)(F)F)CC[C@@]23CCCN2C(=O)CCC[C@@H]13	n
Cc1cccc(NCC(=O)N/N=C/c2cccc(Br)c2)c1	12	TbREL1 conf=n
O=C(Nc1ccc(F)cc1F)C1CCN(c2nnc(-n3cccc3)s2)CC1	n
CC(Nc1cc(N2CCNCC2)ccc1[N+](=O)[O-])c1ccccc1 (stereo not given)	n
Cc1[nH]c2ccccc2c1C(=O)COC(=O)Cn1c(C)nc2ccccc21	n
CC(C)C[C@H](NC1(C(=O)NC2CCCCC2)CCN(C)CC1)C(=O)NCC(c1ccccc1)c1ccccc1	17	TbREL1 conf=18
COc1ccc(CNS(=O)(=O)CC2NCCc3ccccc32)cc1 (stereo not given)	n
Brc1ccc2nc(C3CCCCC3)c(CC3CCCCC3)n2c1	11.3	TbREL1 conf=n
COc1ccc(S(=O)(=O)N(C)C[C@@H]2Oc3c(NC(=O)Nc4cccc5ccccc45)cccc3C(=O)N([C@@H](C)CO)C[C@H]2C)cc1	n
Cc1ccc(C(C)C)c(OCCNS(C)(=O)=O)c1	n
NC(=O)C1CCN(c2nc(-c3ccc4c(c3)OCCCO4)cs2)CC1	n
SMILES	TbREL1 inh	others
Oc1cc2c(cc1O)[C@H]1c3ccc(O)c(O)c3OC[C@@]1(O)C2	21.0	TbREL1 conf=62.2
c1ccc(-n2c(SCc3cccc4ccccc34)nnc2-c2ccncc2)cc1	n
O=C(O)CCC(=O)CCC(=O)c1ccccc1	n
Nn1c(SCC(=O)Nc2ccccc2-c2ccccc2)nnc1-c1n[nH]c2c1CCC2	n
Cc1ccccc1NC(=O)[C@H]1CC(=O)O[C@@H]1c1ccccc1	n
CC(C)CNC(=O)OCc1cn(Cc2cc(F)ccc2F)nn1	n
CN(c1ccc(OCC(=O)Nc2ccc3[nH]c(=O)[nH]c3c2)cc1)S(=O)(=O)c1ccc(Cl)cc1	n
CC1(C)CC(NC(=O)c2cccc(S(=O)(=O)N(Cc3ccccc3)c3ccccc3)c2)CC(C)(C)N1	13	TbREL1 conf=n
Cn1c(=O)oc2cc(S(=O)(=O)N3CCN(c4cccc(C(F)(F)F)c4)CC3)ccc21	n
